Screening data as filed in PubChem BioAssay.
In the library only some 3.4% were active in any assay of this set; here they are far more common.
FBW7 activator: human FBW7 E3 ligase activation, primary screen; 650,000 tested, 0.13% active; Q969H0; normalized activity (activation), % at 26.1 µM; AlphaScreen FBW7–phospho-cyclin E peptide binding, activator screen; in the data active = normalized activity above about 1.9%;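 also: purified mutant Fbw7 with reduced substrate affinity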
TEAD-YAP block: TEAD-YAP interaction inhibition. 640,000 tested, 1.4% active. HEK-TIYL cells, TEAD-Gal4/YAP UAS-luciferase luminescence. inhibition, % at 9.12 µM. AID 1259422; in the data active = inhibition above about 32%;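 also: 0% = median of test compound wells and 100% = reference inhibitor wells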
MITF inh: blocks human microphthalmia-associated transcription factor | O75030 | AlphaScreen MITF homodimerization, bead proximity signal | inhibition, % at 2.6 µM | 650,000 tested, 0.91% active | AID 1259374; in the data active = inhibition above about 50%;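 also: 0% = vehicle wells with protein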
Target sequence (O75030 whole entry, looked up): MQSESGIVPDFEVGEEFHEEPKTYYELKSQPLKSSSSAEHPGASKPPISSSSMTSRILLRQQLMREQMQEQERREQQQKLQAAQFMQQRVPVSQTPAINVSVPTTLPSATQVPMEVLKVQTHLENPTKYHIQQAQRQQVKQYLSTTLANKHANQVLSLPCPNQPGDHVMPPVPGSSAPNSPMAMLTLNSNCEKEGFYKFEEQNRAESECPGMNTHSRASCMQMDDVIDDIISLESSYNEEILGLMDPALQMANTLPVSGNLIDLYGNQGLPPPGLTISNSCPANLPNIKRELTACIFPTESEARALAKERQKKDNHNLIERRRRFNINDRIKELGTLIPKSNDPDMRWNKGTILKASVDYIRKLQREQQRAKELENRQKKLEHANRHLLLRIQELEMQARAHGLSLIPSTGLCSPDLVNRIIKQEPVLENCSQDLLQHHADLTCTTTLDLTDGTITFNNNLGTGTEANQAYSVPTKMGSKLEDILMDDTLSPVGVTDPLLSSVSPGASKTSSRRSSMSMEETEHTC
GPR151 activ: human GPR151 activation; activation, % at 11.2 µM; PathHunter beta-arrestin GPR151 cells, luminescence; Q8TDV0; 650,000 tested, 1% active; in the data active = activation above about 4.9%;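 also: 0% = median of compound wells and 100% = cells with positive control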
* marks the source's active call; other numbers are inactive results; . = no result given.

SMILES	FBW7 activator	TEAD-YAP block	MITF inh	GPR151 activ
CCOc1ccccc1NC(=O)CSc1nc2cc3c(cc2cc1C#N)OCCO3	0	53*	6	-1
O=C1OC(c2ccc3c(c2)OCO3)=N/C1=C\c1ccccc1Cl	0	3	9	1
O=C(NC1CCCCC1)N1CCC(c2nc3c(nnn3Cc3ccccc3)c(=O)[nH]2)CC1	0	44*	10	2
Cc1nn(C)c(C)c1-c1cc(NCCc2ccc(O)cc2)nc(N)n1	0	37*	10	3
C[C@@H]1O[C@@H](OC[C@H]2O[C@@H](Oc3c(-c4ccc(O)c(O)c4)oc4cc(O)cc(O)c4c3=O)[C@H](O)[C@@H](O)[C@@H]2O)[C@H](O)[C@H](O)[C@H]1O	0	3	83*	-1
COc1ccc(-n2ncc3c(N4CCOCC4)ncnc32)cc1	0	91*	1	-5
CCCCCNC(=O)C(=O)NCC1CCCN1S(=O)(=O)c1ccc(C)cc1 (stereo not drawn)	0	49*	-3	1
COc1cc(S(=O)(=O)Nc2cccc3cn[nH]c23)ccc1F	0	52*	-6	-1
Cc1nc2ccccn2c1-c1csc(Nc2ccc(Br)cc2Br)n1	0	55*	2	0
O=c1c2cc(-c3ccc(F)cc3)nn2ccn1Cc1nc(-c2ccc(F)cc2)no1	0	2	12	-1
CN1CCN(c2ncnc3c2cnn3-c2ccc(Cl)cc2)CC1	0	67*	-12	-1
COc1ccccc1NC(=O)CSc1nc2ccccc2c(=O)n1CCC(=O)NC1CCCCC1	0	1	3	1
Nc1cc(Cl)ccc1N1CCCCC1	0	-14	-9	-1
Cc1nc2c(C(=O)Nc3ccc(N4CCOCC4)cc3)snc2c(=O)[nH]1	0	33*	-4	-1
Cc1ccc(C)c(NC(=O)CN(C)C(=O)CCl)c1	0	73*	-1	-1
Cc1cc(C)cc(NCc2ccccn2)c1	0	7	17	0
COc1ccc(NC(=O)Cn2nnc(-c3ccccc3F)n2)cc1OC	0	-18	5	3
Cc1ccc(C(=O)N/N=C/c2ccc(O)c(O)c2O)c(C)c1	-1	-16	57*	0
Cc1noc(C)c1-c1nc(NCCO)c2ncn(-c3ccsc3)c2n1	0	23	4	1
COc1ccccc1Nc1nc(C2(C)CC(CC(C)C)C(=O)O2)cs1 (stereo not drawn)	0	55*	8	-1
CSCCC(NC(N)=O)C(=O)NNC(=O)c1sc2ccccc2c1Cl (stereo not drawn)	1	-25	13	-1
Fc1ccc(-c2cc(N3CCC4(CC3)OCCO4)nc(-c3ccccn3)n2)cc1	0	15	9	-1
Cc1cc(NCc2cccc(C(F)(F)F)c2)nc(-c2csc3ccccc23)n1	0	-6	14	0
COc1cccc(-c2nc(COC(=O)c3[nH]c(C)c(C(C)=O)c3C)cs2)c1	0	44*	10	1
CN(C)c1ccc(N=Cc2ccccc2)cc1	0	23	19	0
SMILES	FBW7 activator	TEAD-YAP block	MITF inh	GPR151 activ
COC(=O)c1[nH]c2c(c1C)C(=O)CC(c1ccc(C)cc1)C2 (stereo not drawn)	0	-26	4	3
COc1ccc(OC)c(Nc2cc(C)nc3ccccc23)c1	0	37*	-3	0
NS(=O)(=O)c1ccc(NC(=O)c2cc(-c3ccncc3)nc3ccccc23)cc1	0	10	19	1
O=C(c1cccnc1)N1CCN(S(=O)(=O)c2ccccc2[N+](=O)[O-])CC1	0	-7	-24	0
N#C/C(=C\c1c(Oc2ccccc2)nc2ccccn2c1=O)C(=O)N1CCOCC1	0	21	-9	0
Cc1ccc2c(c1)CN(CCNC(=O)c1c(-c3ccccc3)noc1C)CC(C)O2 (stereo not drawn)	0	-2	0	-1
CCOC(=O)N1CCN(C(=O)c2cc(-c3ccncc3)nc3ccccc23)CC1	0	52*	1	2
Ic1ccc(-c2ncc3ccccn23)cc1	0	-56	11	0
O=C(N=C1N=C2C=CC=CN2Cc2ccccc21)c1ccccc1Cl	0	-39	3	-6
COc1ccc(N/C=C/C(=O)c2cc(OC)c(OC)c(OC)c2)cc1	0	42*	15	-1
COc1ccc(C2CC(=O)C3=C(C2)NC(C)=C(C(=O)OC(C)C)C3c2cccc([N+](=O)[O-])c2)cc1OC (stereo not drawn)	0	39*	-10	-1
CNc1nc2cc([N+](=O)[O-])c([N+](=O)[O-])cc2nc1NC	0	57*	9	0
CCNS(=O)(=O)c1ccc(NC(=O)c2ccccc2OCC)cc1	1	7	19	0
c1ccc2c(Nc3nc(Nc4ccc(N5CCOCC5)cc4)c4ncn(-c5ccsc5)c4n3)nccc2c1	0	73*	16	-1
CC(C(=O)NCC1(c2ccccc2)CCOCC1)N1CCCC1 (stereo not drawn)	0	0	-8	-1
O=C(O)c1ccc(NC(=O)C2CC=CCC2C(=O)OCC(F)(F)C(F)F)cc1 (stereo not drawn)	0	12	10	0
CN(CC(=O)NCc1cccnc1)S(=O)(=O)c1ccc2c(c1)n(C)c(=O)c(=O)n2C	0	1	2	1
O=C(O)/C=C\C(=O)Nc1ccc2c3c(cccc13)CC2	0	31	3	0
CCOC(=O)c1ccc(NC(=O)c2sc(NC(=O)c3cc(OC)c(OC)c(OC)c3)c(C(=O)OCC)c2C)cc1	0	8	4	1
CCc1ccc(CNC(=O)Cc2ccc(NC(=O)C3=C(C)OCCS3)cc2)cc1	0	35*	4	1
C=CCNC(=O)C(=O)NCc1ccccc1Cl	0	-7	12	0
Cc1ccccc1-n1nc2c(c1NC(=O)c1cc([N+](=O)[O-])ccc1Cl)CS(=O)(=O)C2	0	67*	-19	3
COc1ccc(S(=O)(=O)N2CCN(Cc3ccccc3F)CC2)cc1	0	5	7	1
C=C(Cl)COc1nc2cc(OC)c(OC)cc2cc1CNCc1ncc(C)[nH]1	0	9	19	0
COc1ccccc1C1CN(Cc2cccnc2)Cc2ccccc2O1 (stereo not drawn)	0	5	3	0
CNC(=O)c1ccccc1Nc1cc(NC(=O)Cc2ccc(OC)cc2)ncc1C#N	0	40*	-10	0
